Test [1] in a line: GFP-Q80 aggregate reduction, neuronal-like cells, cell-based, NGF-treated PC12, GFPQ80 (AID 1614).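 Further: lower means fewer inclusions and 0 means no inclusions at all.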 Conditions: PC12 NGF-treated GFP-polyQ80 inclusion reduction.
Test [2] can be described thus: compounds altering circadian rhythm period length – cell-based, LOPAC library, luminescence reporter (AID 2774).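 Further: values are relative to mean of DMSO wells on each plate.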 Conditions: circadian reporter cells, at 7 µM, actives lie on both sides.
Test [3] relates to Hepatitis C virus NS3 helicase. The test can be described thus: blockers of NS3h binding to ssDNA – biochemical, fluorescence polarization, LOPAC1280 library, primary screen (AID 687035; in the data active means inhibition above about 37%). Conditions: Purified HCV NS3 helicase, Cy5-dT15 ssDNA binding fluorescence polarization; stronger effect = higher value; concentration not given here. (In general: Polarisation of emitted light reports the rotation of a fluorescent probe.)

Test [4] in a line: compounds altering Cy5-DNA-NS3h complex signal – biochemical, LOPAC1280, artefact control for HCV NS3 helicase inhibitor project (AID 687037). Conditions: Cy5-DNA-NS3h complex fluorescence interference counterscreen. (The purpose of a counterscreen is to sort out artefacts and off-target activity.)
Test [5] is described as follows: viability loss in pontine glioma line – cell-based, SU-DIPG-IV, MIPE4.0, CellTiter-Glo, qHTS, dose response (AID 1347063; cut-off not given, nearly all actives have AC50 up to about 30 µM;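 further: compound exposure lasted 48 hours before the viability readout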). Conditions: CellTiter-Glo ATP luminescence.
The nature of test [6]: blockers of cellular phospholipid synthesis – cell-based, LOPAC library, screen 4, primary screen (AID 1347384). The settings on record: animal cells, phospholipid biosynthesis inhibition screen; at 10 µM.
Test [7] can be described thus: growth inhibition, single agent or in combination, cell-based, chromothripsis tumors, cisplatin or BGB combos (AID 1671449; in the data active means inhibition above about 80%;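 further: cells exposed for 96 hours; 0% = vehicle DMSO and 100% = killing by high DMSO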). Conditions: LFS_MB_P medulloblastoma cells.
The nature of test [8]: growth inhibition, single agent and combos, cell-based, chromothripsis tumors, cisplatin or BGB combos (AID 1671450; in the data active means inhibition above about 80%;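 further: cells exposed to compound for four days; 0% = vehicle DMSO and 100% = cell killing by high DMSO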). The settings on record: HDN33 neuroblastoma cells, stronger effect = higher value.
The nature of test [9]: growth inhibition, single agents and combos, HTB85, cell-based, BGB or cisplatin IC20 combos, synergistic combos for chromothripsis tumors (AID 1671453; in the data active means inhibition above about 80%;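 further: cells exposed for 96 hours before readout; 0% = vehicle DMSO and 100% = high DMSO killing control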). Conditions: HTB85 osteosarcoma cells, drug combinations, stronger effect = higher value.
A short description of test [10]: growth inhibition, MDA-MB-436, cell-based, BGB or cisplatin combos, synergistic combos for chromothripsis tumors (AID 1671458).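 Further: cells exposed for 96 hours; 0% = vehicle DMSO and 100% = killing by high DMSO.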 The settings on record: MDA-MB-436 breast carcinoma growth inhibition, drug combinations, stronger effect = higher value.
Test [11] in a line: BT084 cell growth, single and combined drugs, ICGC_MB145, cisplatin and BGB IC40 combos (AID 1671461; in the data active means inhibition above about 80%;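 further: cells exposed to drugs for 96 hours; 0% = vehicle DMSO and 100% = high DMSO full killing control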). The settings on record: BT084 medulloblastoma cells, drug combinations, stronger effect = higher value.
Test [12] is described as follows: RCMB18 cell growth, single agent and combined, cisplatin and BGB IC40 combos (AID 1671462; in the data active means inhibition above about 80%;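 further: cells exposed to compound for four days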). Conditions: RCMB18 medulloblastoma cells, stronger effect = higher value.
Test [13] is described as follows: CRL1545 cell growth, single agent and combined, cisplatin and BGB IC20 combos (AID 1671464; in the data active means inhibition above about 80%;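 further: cells exposed to compound for 96 hours before readout; 0% = vehicle DMSO and 100% = high DMSO killing control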). Conditions: CRL1545 osteosarcoma cells, stronger effect = higher value.
Test [14] is described as follows: growth inhibition of DIPG cells – cell-based, MIPE4.0 library, CellTiter-Glo luminescence, qHTS (AID 1347066; cut-off not given, nearly all actives have AC50 up to about 30 µM;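 further: cells exposed to compound for 48 hours before readout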). Conditions: SU-DIPG-VI viability, CellTiter-Glo ATP luminescence.
Test [15] in a line: JHH-DIPG-1 glioma cell viability, MIPE5.0 library, CellTiter-Glo luminescence, qHTS (AID 1347067; cut-off not given, nearly all actives have AC50 up to about 26 µM;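 further: cells exposed to compound for 48 hours before readout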). The settings on record: JHH-DIPG-1 glioma viability, CellTiter-Glo ATP luminescence. (ATP-based viability assays read luminescence as a measure of living cells.)
A short description of test [16]: viability loss in pontine glioma line – cell-based, SU-DIPG-XVII, MIPE5.0, CellTiter-Glo, qHTS, dose response (AID 1347060; cut-off not given, nearly all actives have AC50 up to about 26 µM;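 further: cells exposed to compound for 48 hours before viability readout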). Conditions: CellTiter-Glo ATP luminescence.
Test [17] in a line: viability loss in pontine glioma line – cell-based, SU-DIPG-XIII, MIPE4.0, CellTiter-Glo, qHTS, dose response (AID 1347061; cut-off not given, nearly all actives have AC50 up to about 37 µM;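 further: cells exposed to compound for 48 hours before readout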). The settings on record: CellTiter-Glo ATP luminescence.
The nature of test [18]: growth inhibition of DIPG cells – cell-based, MIPE5.0 library, qHTS (AID 1347068; cut-off not given, nearly all actives have IC50 up to about 30 µM). The settings on record: SU-DIPG-XXV viability.
Test [19] is described as follows: P. berghei load reduction in hepatocytes – cell-based, HepG2, luciferase luminescence, HepG2 viability, primary screen (AID 624349; in the data active means parasite load remaining mostly below about 12%, no sharp cut-off; inactive means mostly above about 10%;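 further: 100% = mean of DMSO negative control wells on the same plate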). Conditions: P. berghei liver stage in HepG2, luciferase luminescence, concentration not given here; parasite load remaining: stronger effect = lower value; viability: measured here: HepG2 viability without parasites.
The mark [20] stands for this setting: measured here: with BGB IC20 combination, at 0.5 µM.
The mark [21] stands for this setting: measured here: with cisplatin IC20 combination, at 0.5 µM.

Where “and” joins values, the source holds several entries; their conditions need not be identical. Equal entries are not always repeated. Results filed as inconclusive are left out. Calls of active or inactive are those of the source. Unless noted, how the calls were made is not given here.

A word on the inhibition: it is the drop in the measured response relative to a control, in per cent. In turn, `Cn1cnc([N+](=O)[O-])c1Sc1ncnc2nc[nH]c12` gave an inclusion score in test [1] of 2. Further, the period change in test [2] is 0.485 h (inactive). The inhibition in test [3] is -2% (inactive); in test [7] (at 0.5 µM, stronger effect = higher value) it was -24.5% (inactive) and -18.6% (inactive); in test [7] (measured here: combination with BGB IC20, at 0.005 µM), -29.8% and -1.49%; in [7] (measured here: combination with BGB IC40, at 0.005 µM) it was -7.88% and -5.24%; in test [7] (measured here: combination with BGB IC40, at 0.05 µM) it was -1.05% and 8.34%; in test [7] (measured here: combination with cisplatin, at 0.5 µM, stronger effect = higher value) it was -41.8% and -13.7%. In addition, the inhibition is -15% and -14.9% in test [7] (measured here: combination with cisplatin, at 5 µM, stronger effect = higher value); 27% and -4.71% in test [8] (BGB combo, at 5 µM); 9.11% (inactive) and 3.47% (inactive) in test [8] (at 0.5 µM); 18.8% and 16.9% in test [8] (cisplatin combo, at 5 µM); 3.66% and -16.5% in [8] (setting [20]); 5.32% and -7.32% in [8] (setting [21]). Also, the inhibition in test [8] (single agent, at 5 µM) was 55.4% and 48.5%; in [9] (at 0.5 µM), -24.4% (inactive) and -11% (inactive); in test [9] (measured here: with BGB IC20, at 0.5 µM), -62.4% and -24%; in [9] (measured here: with BGB IC20, at 5 µM), -10.9% and -18.4%; in test [9] (measured here: with cisplatin IC20, at 0.5 µM), -12.7% and 1.06%; in test [9] (measured here: with cisplatin IC20, at 5 µM), 8.32% and 19.5%. In addition, the inhibition in test [9] (single agent, at 5 µM) was 11% and -0.274%; in test [10] (at 0.5 µM) it was -2.35% (inactive) and 8.87% (inactive); in test [10] (measured here: BGB combination, at 0.5 µM), -11.4% and 6.51%; in test [10] (measured here: BGB combination, at 5 µM), 17.6% and 21.4%; in test [10] (measured here: cisplatin combination, at 0.5 µM) it was -16% and 2.87%; in test [10] (measured here: cisplatin combination, at 5 µM), 26.8% and 35.6%. Besides, the inhibition in test [11] (at 0.5 µM) is -16.8% (inactive) and 4.68% (inactive); in test [11] (cisplatin combination, at 0.5 µM), -15.8% and -6.89%; in test [11] (cisplatin combination, at 5 µM), -45.6% and -9.16%; in test [11] (measured here: BGB IC40 combination 0.05 uM, at 0.05 µM), 2.92% and 62.8%; in [11] (single agent, at 5 µM), -13.5% and -5.72%; in [12] (at 0.5 µM) it was -11.9% (inactive) and -11.3% (inactive). Further, the inhibition in test [12] (cisplatin combo, at 5 µM) is 4.98% and -8.51%; in test [12] (measured here: BGB IC40 combination, at 0.05 µM), -6.18% and -2.54%; in [12] (measured here: combination with cisplatin, at 0.5 µM), -8.48% and -16.8%; in test [12] (single agent, at 5 µM), -19.3% and -29.9%; in [13] (at 0.5 µM), -10.1% (inactive) and 15.6% (inactive); in test [13] (setting [20]) it was 23.3% and -13%. The inhibition in test [13] (setting [21]) is -26.8% and 29.9%; in test [13] (single agent, at 0.05 µM), 10.6% and 46.1%; in test [13] (single agent, at 5 µM), 25.6% and 21%. Further, the fluorescence ratio (interference) in test [4] is 1 (inactive). Further, the call in test [5] and in test [6] was inactive.

In turn, `Cc1cn([C@H]2C[C@H](N=[N+]=[N-])[C@@H](CO)O2)c(=O)[nH]c1=O` showed an inclusion score in test [1] of 2. Also, the call in [5] and in test [14] was inactive.

The compound `NS(=O)(=O)c1cc(C2(O)NC(=O)c3ccccc32)ccc1Cl` (stereo unspecified) came in with an inclusion score in [1] of 2.

A word on the AC50: it is the concentration at which the activity in the assay is half-maximal. In the case of `CN[C@H]1CC[C@@H](c2ccc(Cl)c(Cl)c2)c2ccccc21`, in test [15], the AC50 is 16.6 µM (active).

Turning to `CCc1nc(N)nc(N)c1-c1ccc(Cl)cc1`, the AC50 in test [16] was 3.72 µM (active). The compound was classed as inactive in test [17], in [5], in [14], in [15] and in test [18].

In turn, `CO[C@@]1(NC(=O)Cc2cccs2)C(=O)N2C(C(=O)O)=C(COC(N)=O)CS[C@@H]21` came in with an inclusion score in test [1] of 2.

In test [1], `NCc1ccc(S(N)(=O)=O)cc1` returned an inclusion score of 2.

Consider `O=C1C(CCS(=O)c2ccccc2)C(=O)N(c2ccccc2)N1c1ccccc1` (stereo unspecified), for which the inclusion score in test [1] came out at 1.5.

The compound `COc1ccc(OC)c(C(O)CNC(=O)CN)c1` (stereo unspecified) showed an inclusion score in test [1] of 2.

`CC(=O)Nc1nnc(S(N)(=O)=O)s1` had an inclusion score in test [1] of 2. Besides, the period change in test [2] is 0.15 h (inactive). The inhibition in [3] is -1% (inactive). For the same compound, the fluorescence ratio (interference) in [4] was 1 (inactive). Moreover, in [6], the call was inactive.

As a reminder, the viability is a read-out of living cells in per cent, often relative to untreated cells. On to `CCCCC1=NC2(CCCC2)C(=O)N1Cc1ccc(-c2ccccc2-c2nn[nH]n2)cc1`, for which, in test [19], the parasite load remaining was 50.9% (inactive) and 54.9% (inactive) and 98.2% (inactive); the viability was 86.5% and 93.9% and 73.1%.

In the case of `CCCCNC(=O)NS(=O)(=O)c1ccc(C)cc1`, the inclusion score in test [1] is 2. Besides, the period change in test [2] was 0 h (inactive). For the same compound, the inhibition in test [3] is -5% (inactive). The fluorescence ratio (interference) in [4] is 1 (inactive). For the same compound, in test [6], the outcome was inactive.

In test [1], `CN(C)CCOC(C)(c1ccccc1)c1ccccn1` (stereo unspecified) gave an inclusion score of 2. Besides, in test [2], the period change was 0.205 h (inactive). For the same compound, the inhibition in test [3] was -2% (inactive). For the same compound, the fluorescence ratio (interference) in test [4] is 1.1 (inactive). Moreover, the compound was called inactive in test [6].

`NS(=O)(=O)c1cc2c(cc1C(F)(F)F)NCNS2(=O)=O` yielded an inclusion score in [1] of 2.

Take `CSc1ccc2c(c1)N(CCC1CCCCN1C)c1ccccc1S2` (stereo unspecified): the period change in [2] is -0.225 h (inactive). Besides, in test [3], the inhibition was -3% (inactive). Moreover, the fluorescence ratio (interference) in test [4] is 0.9 (inactive). Besides, the result in [6] was inactive.

`c1ccc2c(c1)CCCC2C1=NCCN1` (stereo unspecified): the inclusion score in test [1] was 2. Further, in test [2], the period change is -0.02 h (inactive). In [3], the inhibition is -3% (inactive). Moreover, in test [4], the fluorescence ratio (interference) was 1 (inactive). For the same compound, the compound was called inactive in test [6].

In test [1], `NC(=O)N1c2ccccc2C=Cc2ccccc21` gave an inclusion score of 2. Besides, in test [2], the period change was 0.01 h (inactive). For the same compound, the inhibition in test [3] was -1% (inactive). In test [4], the fluorescence ratio (interference) is 1 (inactive). The compound was called inactive in [6].

As to `CC(C)NCC(O)c1cc(O)cc(O)c1` (stereo unspecified), the inclusion score in [1] was 2. Also, the period change in [2] is -0.17 h (inactive). The inhibition in test [3] is -4% (inactive). Further, the fluorescence ratio (interference) in test [4] was 0.9 (inactive). In [6], the compound was called inactive.

The values above are taken from PubChem BioAssay.
